# PubChem BioAssay (NCATS)
# Results filed as inconclusive are left out. Entries that show only a call come without a potency. Active and inactive are the calls of the source. Calls follow the shape of the dose curve; as a rule, active = well fitted curve in the direction sought with a large enough effect; inconclusive = small, poorly fitted or top-dose-only effect, or another doubt; inactive = no such curve, though single readings can be large; an effect the other way counts as inactive or inconclusive.
# Key:
# [1] = Quantitative High-Throughput drug screen in 47 multiple myeloma cell lines against the NCATS MIPE library collection: FR4_PLB cell viability assay (AID 1918924; also: nearly all actives have a fitted effect of over 35% in size)
# How it was run: (§1)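 Primary qHTS used for cherry-picking: cells at 500/well, library compounds for 48 h (37C, 5% CO2), luminescent ATP assay.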
# [2] = Quantitative High-Throughput drug screen in 47 multiple myeloma cell lines against the NCATS MIPE library collection: EJM_DSMZ cell viability assay (AID 1918926; also: nearly all actives have a fitted effect of over 30% in size)
# How it was run: (§2)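 We plated 500 myeloma cells per well, pinned in MIPE 4.0 compounds, and incubated for 48 hours at 37C. ATP was then quantified with CellTiter-Glo, with DMSO and media-only wells defining 100% and 0%.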
# [3] = Quantitative High-Throughput drug screen in 47 multiple myeloma cell lines against the NCATS MIPE library collection: AMO1_DSMZ cell viability assay (AID 1918927; also: nearly all actives have a fitted effect of over 30% in size)
# How it was run: as §2
# [4] = Quantitative High-Throughput drug screen in 47 multiple myeloma cell lines against the NCATS MIPE library collection: ARP1_JJKsccF8 cell viability assay (AID 1918928; also: nearly all actives have a fitted effect of over 40% in size)
# How it was run: (§3)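 Myeloma cells, 500 per well, were exposed to MIPE 4.0 drugs by pin transfer for 48 h at 37 °C, 5% CO2. Viability was read as ATP luminescence with CellTiter-Glo, normalised to DMSO-only (100%) and medium-only (0%) wells.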
# [5] = Quantitative High-Throughput drug screen in 47 multiple myeloma cell lines against the NCATS MIPE library collection: ARD_JJKsccE7 cell viability assay (AID 1918929)
# How it was run: as §2
# [6] = Quantitative High-Throughput drug screen in 47 multiple myeloma cell lines against the NCATS MIPE library collection: Karpas620_DSMZ cell viability assay (AID 1918959); also: nearly all actives have a fitted effect of over 30% in size
# How it was run: as §1
# [7] = Quantitative High-Throughput drug screen in 47 multiple myeloma cell lines against the NCATS MIPE library collection: KMM1_JCRB cell viability assay (AID 1918960); also: nearly all actives have a fitted effect of over 30% in size
# How it was run: as §3
# [8] = Quantitative High-Throughput drug screen in 47 multiple myeloma cell lines against the NCATS MIPE library collection: Karpas417_ECACC cell viability assay (AID 1918961); conditions: Karpas417 myeloma viability, CellTiter-Glo ATP luminescence, 48 h; viability (% of DMSO): at 45.8 µM (top of the series)
# How it was run: as §2
# [9] = Quantitative High-Throughput drug screen in 47 multiple myeloma cell lines against the NCATS MIPE library collection: JIM3_ECACC cell viability assay (AID 1918963; also: nearly all actives have a fitted effect of over 35% in size)
# How it was run: as §1
# [10] = Quantitative High-Throughput drug screen in 47 multiple myeloma cell lines against the NCATS MIPE library collection: Delta47_JCRB cell viability assay (AID 1918925; also: nearly all actives have a fitted effect of over 45% in size)
# How it was run: as §2
# [11] = Quantitative High-Throughput drug screen in 47 multiple myeloma cell lines against the NCATS MIPE library collection: KHM11_PLB cell viability assay (AID 1918962); also: nearly all actives have a fitted effect of over 35% in size
# How it was run: as §1
# [12] = Quantitative High-Throughput drug screen in 47 multiple myeloma cell lines against the NCATS MIPE library collection: JIM1_ECACC cell viability assay (AID 1918964)
# How it was run: as §2
# [13] = Quantitative High-Throughput drug screen in 47 multiple myeloma cell lines against the NCATS MIPE library collection: INA6_PLB cell viability assay (AID 1918965; also: nearly all actives have a fitted effect of over 55% in size)
# How it was run: as §2
# [14] = Quantitative High-Throughput drug screen in 47 multiple myeloma cell lines against the NCATS MIPE library collection: JJN3_DSMZ cell viability assay (AID 1918966; also: nearly all actives have a fitted effect of over 50% in size)
# How it was run: as §2
# Potency is read from the fitted curve at half-maximal effect.
SMILES,Potency [1],Potency [2],Potency [3],Potency [4],Potency [5],Potency [6],Potency [7],Potency [8],Potency [9],Potency [10],Potency [11],Potency [12],Potency [13],Potency [14]
NC1CCC(Nc2nc(Nc3ccc(C(=O)N4CCCCC4)cc3)c3ncn(-c4cccc(F)c4)c3n2)CC1 (centres undefined),inactive,inactive,inactive,inactive,inactive,inactive,inactive,inactive,inactive,–,–,–,–,–
OC[C@H]1O[C@@H](Oc2cc(O)cc(C=Cc3ccc(O)cc3)c2)[C@H](O)[C@@H](O)[C@H]1O,inactive,4.69 µM (active),inactive,–,–,inactive,–,–,inactive,–,–,–,–,–
Cc1[nH]c(C=C2C(=O)Nc3ccc(S(=O)(=O)Cc4c(Cl)cccc4Cl)cc32)c(C)c1C(=O)N1CCC[C@H]1CN1CCCC1,23.5 µM (active),–,26.4 µM (active),23.5 µM (active),9.35 µM (active),–,18.7 µM (active),–,18.7 µM (active),5.9 µM (active),8.33 µM (active),7.43 µM (active),3.32 µM (active),–
N#CC(=C(N)Sc1ccccc1N)C(C#N)=C(N)Sc1ccccc1N,7.43 µM (active),10.5 µM (active),18.7 µM (active),–,20.9 µM (active),–,18.7 µM (active),–,18.7 µM (active),–,0.662 µM (active),16.6 µM (active),16.6 µM (active),–
CC(C)OC(=O)CCCC=CC[C@@H]1[C@H](C=C[C@@H](O)COc2cccc(C(F)(F)F)c2)[C@H](O)C[C@@H]1O,29.6 µM (active),–,inactive,20.9 µM (active),inactive,inactive,inactive,–,20.9 µM (active),14.8 µM (active),23.5 µM (active),inactive,11.8 µM (active),–
C[N+](C)(C)CC(=O)O,inactive,inactive,–,–,inactive,–,–,–,–,–,inactive,–,–,–
CCCCCCCCCCCC1=C(O)C(=O)C=C(O)C1=O,20.9 µM (active),–,3.32 µM (active),11.8 µM (active),1.66 µM (active),0.264 µM (active),2.96 µM (active),–,4.69 µM (active),3.32 µM (active),–,0.59 µM (active),2.64 µM (active),–
CC[C@]1(O)C[C@@H]2CN(CCc3c([nH]c4ccccc34)[C@@](C(=O)OC)(c3cc4c(cc3OC)N(C=O)[C@@H]3C45CCN4CC=C[C@](CC)([C@H]45)[C@@H](OC(C)=O)[C@]3(O)C(=O)OC)C2)C1 (some centres undefined),20.9 µM (active),–,–,–,inactive,inactive,–,–,–,–,–,inactive,–,20.9 µM (active)
CC=CC(=O)N(CC)c1ccccc1C,inactive,inactive,inactive,5.26 µM (active),inactive,inactive,inactive,–,inactive,–,inactive,inactive,inactive,–
O=C(OCC#CCSc1nnc(-c2cccc3ccccc23)o1)c1cc2ccccc2s1,inactive,23.5 µM (active),–,–,inactive,inactive,inactive,–,inactive,inactive,inactive,inactive,inactive,–
CC1(C)CCC[C@@]2(C)[C@@H]1CC[C@@]1(C)OC(=O)C[C@H]21,14.8 µM (active),inactive,–,inactive,–,inactive,inactive,–,inactive,–,inactive,inactive,inactive,–
O=C1NC(=O)C(=Cc2cccc(C(F)(F)F)c2)S1,inactive,20.9 µM (active),–,–,–,–,–,26.4 µM (active),–,–,–,–,–,–
Clc1ccc(-c2nc3sccn3c2C=NOCc2ccc(Cl)c(Cl)c2)cc1,inactive,–,inactive,inactive,–,inactive,inactive,–,–,–,inactive,–,inactive,–
OC[C@H]1O[C@@H](n2cnc3c2NC=NC[C@@H]3O)C[C@H]1O,inactive,–,inactive,–,inactive,14.8 µM (active),inactive,inactive,–,inactive,inactive,inactive,inactive,–
O=C(CCc1ccc(O)cc1)c1c(O)cc(O)cc1O[C@@H]1O[C@H](CO)[C@H](O)[C@H](O)[C@H]1O,inactive,inactive,–,inactive,inactive,inactive,–,–,inactive,inactive,–,–,–,–
C[C@]12CC[C@@H]3c4ccc(O)cc4CC[C@H]3[C@H]1C[C@@H](O)[C@H]2O,inactive,–,18.7 µM (active),9.35 µM (active),inactive,–,–,–,inactive,2.64 µM (active),–,–,–,–
CC[C@H]1OC(=O)[C@H](C)[C@@H](O[C@H]2C[C@@](C)(OC)[C@@H](O)[C@H](C)O2)[C@H](C)[C@@H](O[C@@H]2O[C@H](C)C[C@H](N(C)C)[C@@H]2O)[C@](C)(O)C[C@@H](C)CN(C)[C@H](C)[C@@H](O)[C@]1(C)O,inactive,inactive,inactive,inactive,inactive,inactive,inactive,–,inactive,–,–,–,–,–
Cc1nnc(C(C)C)n1C1C[C@H]2CC[C@@H](C1)N2CC[C@H](NC(=O)C1CCC(F)(F)CC1)c1ccccc1 (some centres undefined),inactive,–,inactive,inactive,–,–,–,–,inactive,–,–,–,–,–
CC1(C)Cc2c(sc(NC(=S)NC(=O)c3ccccc3)c2C(=O)O)CO1,inactive,–,inactive,–,–,–,–,–,–,–,inactive,inactive,–,–
CCc1ccc(C=C2SC(=S)NC2=O)cc1,inactive,inactive,–,inactive,–,–,–,–,–,inactive,inactive,inactive,2.35 µM (active),–
O=C(NOCC(O)CO)c1cc(Br)c(F)c(F)c1Nc1ccc(I)cc1F (centres undefined),inactive,inactive,–,–,–,–,inactive,–,–,–,–,–,–,–
Cn1cc(C=C2C(=O)Nc3cccnc32)c2ccccc21,inactive,inactive,–,–,–,inactive,–,–,16.6 µM (active),–,–,–,–,–
CN(C)CCC=C1c2ccccc2COc2ccc(CC(=O)O)cc21,inactive,inactive,inactive,inactive,inactive,inactive,–,–,inactive,–,–,inactive,–,–
